# Activity calls are given as the source filed them. How the calls were made is not given here.
# Target: Pantothenate synthetase (Mycobacterium tuberculosis (strain ATCC 25618 / H37Rv)) (UniProt P9WIL5)
# Experiment: Recombinant Mtb pantothenate synthetase (PanC) inhibitors, coupled enzyme, confirmatory (AID 375);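 further: 0% = full reaction with vehicle and 100% = no enzyme background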
# Conditions: coupled enzyme assay; at 10 µM, active compounds read high
# Sequence of Pantothenate synthetase (Mycobacterium tuberculosis (strain ATCC 25618 / H37Rv)) (P9WIL5 whole entry, looked up): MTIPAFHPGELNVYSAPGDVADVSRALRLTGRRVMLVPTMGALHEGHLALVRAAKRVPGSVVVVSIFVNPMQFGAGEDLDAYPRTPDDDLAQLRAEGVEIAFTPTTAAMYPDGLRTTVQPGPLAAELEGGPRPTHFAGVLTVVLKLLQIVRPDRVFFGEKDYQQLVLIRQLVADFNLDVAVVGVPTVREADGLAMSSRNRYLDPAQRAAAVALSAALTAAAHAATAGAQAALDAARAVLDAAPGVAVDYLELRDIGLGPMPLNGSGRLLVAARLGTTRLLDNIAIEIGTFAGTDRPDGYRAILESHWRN
row,Structure (SMILES),inhibition
1,O=C(COC(=O)c1cc(-c2ccco2)nc2ccccc12)NCc1ccc2c(c1)OCO2,0% (inactive)
2,CC(C)CCn1c(N)c(S(=O)(=O)c2cccs2)c2nc3ccccc3nc21,0% (inactive)
3,COc1ccc2c(c1)C1(C)CC(C)(C)N2C(=O)N1c1ccccc1 (stereo not given),4% (inactive)
4,Cc1ccc(S(=O)(=O)NCCN2CCOCC2)cc1C,3% (inactive)
5,Cc1cc(-c2ccccc2)nc2cc(C(N)=O)nn12,12% (inactive)
6,CCn1c(SCC(=O)Nc2ccc(C(=O)OC)cc2)nnc1-c1cccs1,3% (inactive)
7,COc1ccc(CCNc2oc(-c3ccco3)nc2C#N)cc1,2% (inactive)
8,CCCCN=CC1=C(O)C(C(=O)OC)C(C)(C)CC1=O (stereo not given),0% (inactive)
9,CCOc1cc(C)c(C(C)C)cc1S(=O)(=O)N1CCN(C)CC1,0% (inactive)
10,CCn1c(SCC(=O)NCc2ccco2)nc2c(c1=O)SC(C)C2 (stereo not given),8% (inactive)
11,CCOC(=O)N1CCN(C(=O)Nc2ccc(Cl)cc2)CC1,0% (inactive)
12,CC(Sc1n[nH]c(=O)[nH]c1=O)C(=O)OCc1ccccc1 (stereo not given),2% (inactive)
13,c1ccc(N2CCN(Cc3cn4cccnc4n3)CC2)cc1,3% (inactive)
14,CCCCOc1ccc(-c2nnc(N)s2)cc1,0% (inactive)
15,CCc1cn([C@H]2C[C@H](O)[C@@H](CO)O2)c(=O)[nH]c1=O,0% (inactive)
16,Cc1nc2ncnn2c(Nc2ccc3c(c2)OCCO3)c1C,3% (inactive)
17,COc1ccccc1N1C(=O)CC(Sc2nc(C)cc(C)n2)C1=O (stereo not given),0% (inactive)
18,Cc1nc2cc(N3CCCCC3)c(NC(=O)c3cccnc3)cc2c(=O)n1Cc1ccccc1,1% (inactive)
19,O=C1OCCC1Sc1ncnc2sccc12 (stereo not given),0% (inactive)
20,COc1ccc(-c2nc(CCNC(=O)c3ccco3)cs2)cc1OC,5% (inactive)

row,Structure (SMILES),inhibition
1,CC(C)COC(=O)N(C)c1ccc(C(O)(C(F)(F)F)C(F)(F)F)cc1,5% (inactive)
2,Cc1ccc2cc(C#N)c(NCCCNC(=O)C3CCCO3)nc2c1 (stereo not given),0% (inactive)
3,O=C(Cn1nc(Cc2ccncc2)c2ccccc2c1=O)N1CCN(C(=O)c2ccco2)CC1,0% (inactive)
4,COc1ccc2c(c1)[nH]c1c(=O)n(CCN(C)C)cnc12,0% (inactive)
5,CC(C[N+](C)(C)C)OC(N)=O (stereo not given),0% (inactive)
6,CCCc1nnc(SCC(=O)N2CCOCC2)n1Cc1ccco1,0% (inactive)
7,COc1ccc(NC(=O)c2cc(C)on2)cc1OC,8% (inactive)
8,CCc1cc2c(=O)c(-c3cscn3)coc2cc1O,0% (inactive)
9,Cc1ccc2c(c1)CCCN2C(=O)c1ccc2c(c1)OCO2,0% (inactive)
10,Cc1csc2nc(CSc3ccc(Cl)cc3)cn12,0% (inactive)
11,O=S(=O)(c1ccccc1)N1CCN(S(=O)(=O)c2ccccc2)C1,0% (inactive)
12,O=C(C1CCC1)N1CCc2cc(S(=O)(=O)Nc3ccc4c(c3)OCO4)ccc21,16% (inactive)
13,Cc1ccc(Cn2nnc(C(=O)Nc3cccc(C)c3C)c2N)cc1,5% (inactive)
14,O=C1NCCCc2c1no[n+]2[O-],18% (inactive)
15,COCCNc1nc(C(C)(C)C)nc2c1nnn2Cc1ccccc1Cl,0% (inactive)
16,COc1ccc(C2=Nn3c(nnc3-c3ccccc3)SC2)cc1OC,0% (inactive)
17,COc1cccc(C2C(C(N)=O)=C(C)Nc3nc(-c4ccccc4Cl)nn32)c1 (stereo not given),0% (inactive)
18,Cc1cc(C)nc(/N=C2\NC(=O)CC(C(=O)O)N2c2ccc(Cl)cc2)n1 (stereo not given),0% (inactive)
19,CC(=O)C1=C(C)NC(=O)NC1c1cccc(O)c1 (stereo not given),8% (inactive)
20,Cc1ccc(S(=O)(=O)N2CCOCC2)cc1C(=O)Nc1nc(-c2cccnc2)cs1,0% (inactive)
